Assay outcomes deposited in PubChem BioAssay by several laboratories.
Only some compounds are listed: those with a hit (about 3% of all), similar ones and a draw of the others.
HIF-2a inh: HIF-2a reporter inhibitors, primary screen, luminescence, 786-0 RCC cells; 786-0 RCC cells HIF-2a reporter, luciferase luminescence, overnight; inhibition, % at 18.8 µM; 360,000 compounds, 0.72% hits;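 active = inhibition of the luminescence signal of 40% or more relative to plate controls, in a single-dose primary screen at 18.75 µM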
CF NFkB block: inhibitors of PAF-induced NF-kB signaling, primary screen, cell-based, GFP fluorescence, uHTS; KKLEB NF-kB-GFP reporter, GFP fluorescence overnight; inhibition, % at 5 µM; 360,000 compounds, 0.86% hits;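 active = at least 50% inhibition at 5 µM, scaled per plate between neutral and stimulator controls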;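 note: PAF is a Pseudomonas aeruginosa culture filtrate used as stimulus; plate controls were PAF-stimulated DMSO wells for no effect and unstimulated DMSO wells for full effect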
KKLEB tox: cytotoxicity in KKLEB CF airway cells, primary screen, cytotoxicity control for CF NF-kB inhibitor project, cell-based, uHTS, fluorescence assay plates; KKLEB CF airway cells viability, ATPlite luminescence, overnight; active compounds read low; cells stimulated with P. aeruginosa culture filtrate; activity change (cytotoxicity), % at 5 µM; AID 602141, 2011; 360,000 compounds, 0.36% hits;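 active = corrected activity change at or below -50% at 5 µM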
ABHD5-PLIN5 inh: ABHD5-PLIN5 interaction inhibitors, primary screen, cell lysate, split luciferase complementation, luminescence | Perilipin-5 (Homo sapiens) + 1-acylglycerol-3-phosphate O-acyltransferase ABHD5 (Homo … | Split G. princeps luciferase complementation, 4 h | inhibition, % at 4 µM | 360,000 compounds, 0.78% hits;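 active = inhibition above the mean inhibition across every tested compound plus 3 SD, cut at about 22% in these data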;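 note: 0% = DMSO only wells and the 100% control is not disclosed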
TRPM1 prom inh: inhibitors of MITF-dependent TRPM1 promoter reporter, primary screen, cell-based, SK-MEL-5, single point, luciferase | 330,000 compounds, 0.83% hits | AID 488899, 2010 | inhibition, % at 12.5 µM | SK-MEL-5 TRPM1 promoter luciferase, 24 h;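 active = mean inhibition across replicates of 60% or more, whatever share of single replicates reaches that level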
Peg3 promoter: Peg3 promoter-driven luciferase inhibitors, primary screen, cell-based, HeLa, luciferase luminescence; HeLa PEG-Prom luciferase reporter, overnight; inhibition, % at 20 µM; 360,000 compounds, 1.7% hits; AID 588405, 2011;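 active = inhibition of at least 50% at 20 µM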
Active calls of the source: *; . = no result shown.

SMILES | HIF-2a inh | CF NFkB block | KKLEB tox | ABHD5-PLIN5 inh | TRPM1 prom inh | Peg3 promoter
CC(C)(C)c1nn(-c2ccccc2)c2[nH]c(=O)c(CNCc3ccc4c(c3)OCO4)cc12 | 23.6 | -21.3 | -14.4 | -9.0 | 66.5* | 29.8
O=C(c1nn2c(C(F)(F)F)cc(-c3ccco3)nc2c1Br)N1CCCc2ccccc21 | 31.7 | 18.2 | -21.0 | 6.9 | 3.2 | 60.4*
O=Nc1c2cc3ccccc3[nH]c-2c2ccccc12 | -140.1 | -38.1 | -4.0 | -2.3 | -15.2 | -263.0
COc1ccc(CC(=O)Nc2cccc(-c3nnc(-c4ccco4)o3)c2)cc1 | -16.6 | -31.2 | 2.7 | -4.9 | 4.0 | 22.0
CC[n+]1c(/C=C/c2c[nH]c3ccccc23)ccc2cc(C)ccc21 | . | . | . | . | 74.5* | .
COc1ccc(C=O)cc1Cn1c(C)cc(C)c(C#N)c1=O | 15.8 | 8.6 | -3.4 | 1.9 | 10.5 | 50.6*
O=C(NC1CCCC1)C(c1ccccn1)N(C(=O)c1csnn1)c1ccccc1Cl (stereo unspecified) | 10.1 | -6.3 | 3.1 | -4.7 | -14.8 | -3.4
COCCNc1ccc(N2C(=O)CCCC2=O)cc1[N+](=O)[O-] | 13.9 | 10.1 | -0.6 | 5.0 | -8.5 | 10.5
Cc1ccc(/C=N/NC(=O)c2nnn(-c3nonc3N)c2CNc2ccccc2)cc1 | 4.3 | -12.7 | 1.5 | 2.8 | 8.0 | 15.6
Cc1csc(-c2nc3ccccc3n2C(C(=O)NC(C)(C)C)c2cc3ccccc3o2)c1 (stereo unspecified) | -127.7 | . | . | -13.5 | . | .
CCN(CC)CCNc1ncnc2c1sc1nc(N3CCCC3)c3c(c12)CC(C)(C)OC3 | 29.6 | 25.3 | -23.3 | 11.4 | 40.3 | 78.8*
Cc1ccc(N=c2ssnc2Cl)cc1 | -17.2 | -11.2 | 13.3 | 8.6 | 2.0 | -41.5
COc1cccc(NC(=O)COC(=O)C2=NN(c3ccccc3)C(=O)CC2)c1 | 5.7 | 8.9 | -8.1 | -3.3 | 2.7 | 9.3
COc1cc(/C=C/c2ccc3cccc(O)c3n2)cc(OC)c1OC | -59.9 | 8.1 | -4.3 | 4.3 | 77.6* | 95.2*
N/C(=N\OC(=O)c1cc([N+](=O)[O-])ccc1Cl)c1cccnc1 | -5.1 | -1.8 | 4.0 | -3.0 | -2.9 | 61.6*
COc1ccc(NC(=O)CSc2nnc(NC(=O)c3ccco3)s2)cc1OC | -18.5 | -5.2 | 15.5 | 9.1 | 2.0 | -23.6
O=C(CCl)Nc1ccc(N2CCCCCC2)cc1 | 5.1 | -10.8 | 7.9 | -4.6 | -10.7 | 83.7*
NNC(=O)c1ccncc1 | -1.8 | -13.6 | -84.9* | 0.1 | -0.8 | -11.5
CN1CCN(Cc2cc(COCc3ccccc3)c3cccnc3c2O)CC1 | 11.3 | 8.9 | 5.3 | 9.8 | 79.2* | 40.7
Cc1cc2nc(-c3ccc(SCC(=O)Nc4ccc(S(=O)(=O)N5CCCC5)cc4)nc3)[nH]c2cc1C | -193.5 | 23.3 | -53.7* | -8.2 | -28.4 | -78.0
CCC(=O)NC(c1cc(Cl)c2cccnc2c1O)C1CC1 (stereo unspecified) | 15.4 | 2.0 | -10.5 | -8.5 | 33.5 | 35.9
Cc1cnc(CNC(=O)C2CCC(=O)N(Cc3ccc(Cl)cc3)C2)[nH]1 (stereo unspecified) | 0.3 | -7.1 | -3.0 | -7.9 | -3.4 | 19.7
Nc1cc(Cl)cc2c1-c1ccc(Cl)cc1C2O (stereo unspecified) | -128.6 | -82.8 | 12.3 | 9.2 | -10.2 | -52.1
Cc1cc(C(=O)NCCc2ccc(S(N)(=O)=O)cc2)c(C)o1 | 11.6 | 1.9 | -7.1 | 10.6 | -6.9 | -3.8
Oc1c(Cl)cc(CN2CCOCC2)c2cccnc12 | -11.3 | 47.5 | -42.2 | 6.2 | 55.2 | 30.5
COc1cc(C(=O)Nc2cccc(C)n2)ccc1OCC(=O)N1CCOCC1 | -26.4 | 16.9 | 3.9 | 9.1 | -5.3 | 2.7
CN(C)CCCNc1nc2cc(-c3ccc(F)cc3)sc2c(=O)n1C | -41.1 | -4.1 | -6.9 | 7.4 | . | 90.4*
